HT1080 IDH1KD tx: toxicity to HT-1080 IDH1 knockdown cells (counter line); HT-1080 IDH1 knockdown viability, ATP luminescence, 48 h; Potency, µM (doses to about 46.1 µM), hits mostly cytotoxic; 2% of 360,000 active; AID 686971
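IDH1KD HT-1080 cells, 750/well, RPMI + 5% FBS; compound pinned after 2 h settling; 48 h, 37 °C; CellTiter-Glo luminescence; % activity normalised to DMSO and no-cell wells; curves fitted, classed by r2 and efficacy.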
KB-V1 MDR tox: KB-V1 MDR subline cytotoxicity | KB-V1 MDR cells viability, CellTiter-Glo, 72 h | Potency, µM (series often up to 46.1 µM), hits mostly cytotoxic | 3.4% of 400,000 active; note: nearly all actives have a fitted effect of over 60% in size
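Drug-selected KB-V1 cells, grown in DMEM lacking phenol red with 10% FBS, receive compound titrations; after three days at 37 degrees C, surviving cell ATP is quantified by CellTiter-Glo luminescence and responses normalized and curve-fitted.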
KB-3-1 tox: KB-3-1 parental cell cytotoxicity. KB-3-1 viability, CellTiter-Glo ATP luminescence, 72 h. Potency, µM (doses to about 46.1 µM), hits mostly cytotoxic. 1.4% of 400,000 active. AID 1347075; note: nearly all actives have a fitted effect of over 60% in size
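Parental KB-3-1 viability, qHTS format: 72 h compound exposure, 37 °C; CellTiter-Glo; media-only wells and DMSO plates as controls; concentration-effect fits on corrected data.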
SW480 rerep: inducers of DNA re-replication in SW480 colon cancer cells; 1.8% of 340,000 active; SW480 DNA re-replication, Hoechst DNA content imaging, 48 h; Potency, µM (titrated, usually from 46.1 µM), hits mostly activators; note: nearly all actives have a fitted effect of over 55% in size
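SW480 cells exposed to compounds for 48 hr at 37 C, 5% CO2, then Hoechst-stained 40 min. Nuclear DNA content imaged by fluorescence scanning (405 nm excitation, 500-530 nm emission); re-replication scored as increased high-intensity nuclei.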
MCF10A rereplic: inducers of DNA re-replication in MCF 10A breast cells; MCF 10A DNA re-replication, Hoechst nuclear intensity, 48 h; Potency, µM (doses to about 46.1 µM), usual class: activators; 2.9% of 350,000 active; AID 624296; note: nearly all actives have a fitted effect of over 50% in size
HT1080-NT tox: kills 2HG-producing HT-1080-NT fibrosarcoma cells; HT-1080-NT fibrosarcoma viability, CellTiter-Glo ATP luminescence, 48 h; Potency, µM (series often up to 46.1 µM), most hits filed as cytotoxic; 1.6% of 360,000 active;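 note: NT is the 2HG producing partner of a matched IDH1 knockdown line; nearly all actives have a fitted effect of over 55% in size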
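Read-out is CellTiter-Glo luminescence after 10 minutes at room temperature, following 48 hours' compound treatment of HT-1080-NT cells (750 cells/well, RPMI, 5% FBS, 37 degrees C).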
Of the large screens only hits and unclear results are named; the others gave an inactive call. Compounds with a hit are over-represented: about 8% of the library has one in this group of screens. Calls come from the whole dose curve; as a rule, active = well fitted curve in the direction sought with a large enough effect; inconclusive = small, poorly fitted or top-dose-only effect, or another doubt; inactive = no such curve, though single readings can be large; an effect the other way counts as inactive or inconclusive.

COc1ccc(Nc2c3c(nc4ccccc24)CCC3)c(OC)c1	HT1080 IDH1KD tx 16µM, KB-V1 MDR tox 4.1µM, KB-3-1 tox 21µM, SW480 rerep inconclusive, MCF10A rereplic inconclusive, HT1080-NT tox 18µM
COc1ccc(/C=N/NC(=O)CNC(=O)COc2ccccc2)cc1	none
COc1ccc(S(=O)(=O)N(Cc2cc3cc(C)ccc3[nH]c2=O)CC2CCCO2)cc1 (stereo not drawn)	KB-V1 MDR tox 7.31µM
Cc1ccsc1CN(C)c1ncnc2ccc(-c3ccc4c(c3)OCO4)cc12	KB-3-1 tox inconclusive (no result: HT1080 IDH1KD tx, SW480 rerep, MCF10A rereplic, HT1080-NT tox)
COc1ccc(N(CC(=O)Nc2cc(C)ccc2OC)S(=O)(=O)c2c(C)noc2C)cc1	HT1080 IDH1KD tx inconclusive, KB-V1 MDR tox 9.2µM, KB-3-1 tox inconclusive, SW480 rerep inconclusive, MCF10A rereplic inconclusive, HT1080-NT tox inconclusive
CCc1nc2ccc(C(=O)Nc3cccc(NS(C)(=O)=O)c3)cn2c1N(CC)Cc1cccc(Br)c1	HT1080 IDH1KD tx inconclusive, KB-V1 MDR tox inconclusive, KB-3-1 tox inconclusive, HT1080-NT tox 23.1µM (no result: SW480 rerep, MCF10A rereplic)
CCCc1nnc(N2C(=O)c3oc4ccc(F)cc4c(=O)c3C2c2ccc(C(=O)OC)cc2)s1 (stereo not drawn)	KB-V1 MDR tox inconclusive (no result: HT1080 IDH1KD tx, SW480 rerep, MCF10A rereplic, HT1080-NT tox)
COC(=O)C1=CN(C(C)C)C=C(C(=O)OC)C1c1cc2c(cc1Br)OCO2	HT1080 IDH1KD tx inconclusive, SW480 rerep inconclusive, MCF10A rereplic 14.6µM
COc1cc2c(NC3CCN(C)CC3)nc(N3CCCN(C)CC3)nc2cc1OCCN(C)CCN(C)C	none (no result: HT1080 IDH1KD tx, SW480 rerep, MCF10A rereplic, HT1080-NT tox)
COc1ccc2ccccc2c1/C=N/NC(=O)c1nnn(-c2nonc2N)c1C(C)C	HT1080 IDH1KD tx inconclusive, KB-V1 MDR tox inconclusive, MCF10A rereplic inconclusive
CCCCCNC(=O)C(c1ccc(C#N)cc1)n1c(=O)c(-c2ccco2)nc2ccccc21 (stereo not drawn)	none (no result: SW480 rerep, MCF10A rereplic)
Cc1ccc(-n2cc(-c3ccccc3)c3c(N4CCN(C)CC4)ncnc32)cc1	MCF10A rereplic 21µM
COc1ccc(-c2nnc(SCCC(=O)O)n2-c2ccccc2)cc1	KB-3-1 tox 18.4µM
COc1cccc(N2CCN(C(=O)Cn3cnc4onc(-c5ccc(F)cc5)c4c3=O)CC2)c1	none (no result: HT1080 IDH1KD tx, SW480 rerep, MCF10A rereplic, HT1080-NT tox)
COc1ccc(-c2cc(=O)c3c(OC)c(OC)c(OC)c(OC)c3o2)cc1OC	KB-V1 MDR tox inconclusive, MCF10A rereplic inconclusive
O=C(C1CCC(CNS(=O)(=O)c2cccc3nsnc23)CC1)N1CCN(c2ccccn2)CC1 (stereo not drawn)	KB-V1 MDR tox 18µM
CCc1cccc(C)c1NC(=O)c1cc(S(=O)(=O)N(C)Cc2ccccc2)ccc1F	KB-V1 MDR tox inconclusive (no result: HT1080 IDH1KD tx, SW480 rerep, MCF10A rereplic, HT1080-NT tox)
CC(=O)Nc1sc(C)c(C)c1C(=O)OCC(=O)Nc1cccc(C)c1	KB-3-1 tox inconclusive, SW480 rerep inconclusive, MCF10A rereplic 8.2µM
O=c1c2ccccc2nc(CSc2ncnc3nc[nH]c23)n1-c1cccc(C(F)(F)F)c1	MCF10A rereplic inconclusive
CCOC(=O)N1CCN(C(=O)c2ccc3c(c2)NC(=O)/C(=C\c2cccc(C)c2)S3)CC1	KB-V1 MDR tox inconclusive, KB-3-1 tox inconclusive, MCF10A rereplic 18.4µM
CC(C)(C)n1nnnc1CN(Cc1ccc(F)cc1)Cc1ccco1	KB-V1 MDR tox 21µM, KB-3-1 tox inconclusive
Cc1cccn2c(=O)c3cc(C(=O)NC(C)c4ccccc4)c(=N)n(CCCn4ccnc4)c3nc12 (stereo not drawn)	HT1080 IDH1KD tx inconclusive, KB-3-1 tox inconclusive, SW480 rerep 16µM, MCF10A rereplic 21µM, HT1080-NT tox inconclusive
CC(C)CC(NC(=O)C1CCC(C)CC1)C(=O)NCc1cccnc1 (stereo not drawn)	KB-V1 MDR tox 18.4µM
Cc1noc(C)c1NC(=O)N(C)C[C@H]1OCc2cnnn2CCCC(=O)N([C@H](C)CO)C[C@@H]1C	none (no result: SW480 rerep, MCF10A rereplic)
Cc1ccc(NC(=O)c2cc3cccc([N+](=O)[O-])c3[nH]2)cc1	none
CC1Cc2ccccc2N1C(=O)CSc1nnc(Cc2ccccc2)n1CCc1ccccc1 (stereo not drawn)	KB-V1 MDR tox 3.26µM, SW480 rerep inconclusive, MCF10A rereplic inconclusive
CC(C)NC(=O)NC(=O)CSc1nnc(COc2ccccc2F)n1C(C)C1CC2CCC1C2 (stereo not drawn)	HT1080 IDH1KD tx inconclusive, KB-3-1 tox inconclusive, SW480 rerep inconclusive, MCF10A rereplic 12.6µM, HT1080-NT tox inconclusive
O=C(CSc1nc(=O)[nH]c2c1CCCC2)Nc1ccc(F)cc1F	none
CCCNC(=O)c1c(NC(=O)c2ccccc2)sc2c1CCC(C(C)(C)C)C2 (stereo not drawn)	none (no result: HT1080 IDH1KD tx, SW480 rerep, MCF10A rereplic, HT1080-NT tox)
COc1ccc(S(=O)(=O)N(CC(=O)NC2CC2)Cc2ccccc2)cc1	none
CN(Cc1ccc(O)cc1)C1CCCCC1	none
Cc1ccc2nc3c(cc(C(=O)NC4CCS(=O)(=O)C4)n3Cc3ccccc3)c(=O)n2c1 (stereo not drawn)	SW480 rerep 23µM, MCF10A rereplic 23µM
CN(Cc1cc(Br)cc(Br)c1N)C1CCCCC1	SW480 rerep inconclusive, MCF10A rereplic 26.6µM (no result: HT1080 IDH1KD tx, KB-V1 MDR tox, KB-3-1 tox, HT1080-NT tox)
C=C1NN(CC#N)C(=O)N1c1ccc(OCc2ccccc2)cc1	none (no result: HT1080 IDH1KD tx, SW480 rerep, MCF10A rereplic, HT1080-NT tox)
COc1ccc(OC)c(Nc2nc(N)nc(-c3cc4ccccc4o3)n2)c1	KB-V1 MDR tox 15µM, KB-3-1 tox inconclusive, SW480 rerep inconclusive, MCF10A rereplic inconclusive
